A short description of assay [1]: compounds binding Alexa647 anti-His antibody – biochemical, small-molecule microarray, 635 nm fluorescence, artefact control for SMM control protein annotation, primary screen (AID 1128).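 Note: score merges feature fluorescence with signal-to-noise for each printed compound spot.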 As to conditions: higher = more signal.
The test system of assay [2] is Human papillomavirus type 1a E7 protein (residues 1-88). The assay can be described thus: HPV1a E7 small-molecule binders, primary screen, biochemical, small-molecule microarray, residues 1-88, 635 nm (AID 1129). The following applies: small-molecule microarray binding, fluorescence 635 nm; higher = more signal.
The target in assay [3] is Focal adhesion kinase 1 (Homo sapiens) (UniProt Q05397). The experiment in a line: PTK2 protein binding on printed compound slides – biochemical, small-molecule microarray, 635/667 nm fluorescence, BSA, DTT, primary screen (AID 1130).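 Note: composite of spot emission at 667 nm and signal to noise over triplicate slides.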 The following applies: 635 nm fluorescence, higher = more signal.
For assay [4], the system named is Fibrinogen (Alexa647-labelled). The assay can be described thus: Alexa647-fibrinogen binding to printed small molecules – biochemical, small-molecule microarray, 635/667 nm fluorescence, artefact control for SMM control-protein annotation, profiling panel (AID 1131).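 Note: z-score merges 667 nm fluorescence with per-spot signal-to-noise over triplicate slides.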 As to conditions: fibrinogen-A647 binding fluorescence, higher = more signal.
For assay [5], the target named is Follistatin (Homo sapiens) (UniProt P19883). The experiment in a line: FST protein binding to printed compounds – biochemical, small-molecule microarray, 635/667 nm fluorescence, primary screen (AID 1132). The following applies: 635 nm fluorescence, higher = more signal.
In assay [6] the target is Fibroblast growth factor 2 (Homo sapiens) (UniProt P09038). The experiment in a line: basic fibroblast growth factor binding to printed compounds – biochemical, small-molecule microarray, 635/667 nm fluorescence, primary screen (AID 1133). As to conditions: FGF2, fluorescence 635/667, higher = more signal.
A short description of assay [7]: JC-1 mitochondrial potential readout, lung cancer cells – cell-based, A549, JC-1 fluorescence, basal, 24 h, 100 nL, profiling panel (AID 1138).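 Note: A549 lung adenocarcinoma cells under basal conditions with no added stimulus; test concentration not given here.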 As to conditions: higher = more signal.
The next assay has as its system Lefty1. The assay can be described thus: Lefty1 protein binding to printed compounds – biochemical, small-molecule microarray, 635/667 nm fluorescence, primary screen (AID 1139). The following applies: fluorescence 635/667, higher = more signal.
The test system of assay [8] is wheat germ agglutinin (Triticum aestivum), Alexa647-labelled. The assay can be described thus: Alexa647-WGA lectin binding to printed small molecules – biochemical, small-molecule microarray, 635/667 nm fluorescence, artefact control for SMM control-protein annotation, profiling panel (AID 1140).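 Note: score merges 667 nm feature emission with signal to noise over triplicate slides.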 As to conditions: WGA-A647 binding, 635 nm fluorescence, higher = more signal.

Assay [9] addresses Luciferin 4-monooxygenase (Photinus pyralis) (UniProt P08659). The experiment in a line: inhibition of purified Photinus pyralis luciferase – biochemical, luminescence, purified enzyme, 2006 set, primary screen (AID 1141).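 Note: cell-free assay with purified firefly luciferase at 100 ng per well in PBS; test concentration not given here.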 The following applies: purified firefly luciferase, SteadyGlo luminescence, 30 min; higher = more signal, called active from +8 up or from −8 down.
Assay [10] deals with Wnt5a (protein binding on small-molecule microarray). The assay can be described thus: small molecules binding Wnt5a protein – biophysical, small-molecule microarray, 635/667 nm fluorescence, primary screen (AID 1142).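 Note: fluorescence read at 667 nm with signal to noise per printed feature.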 As to conditions: 635 nm fluorescence, higher = more signal.
Assay [11] can be described thus: ATP-based viability of Huh7 replicon cells – cell-based, CellTiter-Glo luminescence, basal, 48 h, cytotoxicity control for HCV replication inhibitor project, primary screen (AID 1143).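 Note: Huh7 hepatoma cells carrying a hepatitis C replication reporter with no stimulus; test concentration not given here.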 The following applies: higher = more signal, called active from +8 up or from −8 down.
Assay [12] can be described thus: Pseudomonas biofilm growth suppression – PAO1 strain, BacTiter-Glo luminescence, LB-PBS, primary screen (AID 1144). As to conditions: P. aeruginosa PAO1 biofilm, 12 h, higher = more signal.
A short description of assay [13]: basal CRE-LacZ reporter activity in PC12 – cell-based, unstimulated, primary screen (AID 1145). As to conditions: no forskolin, luminescence, 4.5 h, higher = more signal, called active from +8 up or from −8 down.
A short description of assay [14]: forskolin-driven CRE-LacZ activity in PC12 – cell-based, CRE-LacZ reporter, forskolin-stimulated, primary screen (AID 1146).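 Note: PC12 cells with 6xCRE LacZ reporter stimulated by forskolin 10 µM; beta-galactosidase reporter signal reflecting CREB driven transcription.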 As to conditions: luminescence, 4.5 h, higher = more signal, called active from +8 up or from −8 down.
The target of assay [15] is Streptavidin (Streptomyces avidinii) (UniProt P22629). The experiment in a line: compounds binding control protein streptavidin – biophysical, small-molecule microarray, 635/667 nm fluorescence, artefact control for SMM compound annotation, primary screen (AID 1147).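 Note: signal reflects streptavidin binding to arrayed compounds as a control protein.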 The following applies: higher = more signal.
Assay [16] in a line: probe aInhba binding on compound microarray – biochemical, small-molecule microarray, 635/667 nm fluorescence, primary screen (AID 1148).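 Note: score merges 667nm spot fluorescence with signal-to-noise for antibody binding to printed compounds.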 As to conditions: higher = more signal.
The target in assay [17] is Torsin-1A (Homo sapiens) (UniProt O14656). The assay can be described thus: TOR1A wild-type binding on microarray – cell lysate, small-molecule microarray, lysate, 635/667 nm, primary screen (AID 1149). As to conditions: COS7 hTOR1A-WT lysate, 635 nm fluorescence, higher = more signal.
Assay [18] has the same target. The assay can be described thus: torsin A mutant lysate binding on microarrays – cell lysate, small-molecule microarray, COS7 lysate, 635/667 nm fluorescence, primary screen (AID 1150).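 Note: score pools 667 nm emission and signal to noise measuring lysate protein binding.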 As to conditions: COS7 hTOR1A mutant lysate, 635 nm fluorescence, higher = more signal.
Assay [19] has as its system Sonic hedgehog protein (Shh). The experiment in a line: Sonic hedgehog microarray binding compounds – biochemical, small-molecule microarray, 635/667 nm fluorescence, primary screen (AID 1151).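 Note: Shh protein binding to compounds spotted on small-molecule microarray slides; score combines spot fluorescence intensity with signal-to-noise across triplicate slides.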 The following applies: 635 nm fluorescence, higher = more signal.

Experimental findings from PubChem BioAssay are described below.

Calls of active or inactive are those of the source. Unless noted, the rule behind the calls is not given here.

Sequence of Follistatin (Homo sapiens) (P19883 whole entry, looked up): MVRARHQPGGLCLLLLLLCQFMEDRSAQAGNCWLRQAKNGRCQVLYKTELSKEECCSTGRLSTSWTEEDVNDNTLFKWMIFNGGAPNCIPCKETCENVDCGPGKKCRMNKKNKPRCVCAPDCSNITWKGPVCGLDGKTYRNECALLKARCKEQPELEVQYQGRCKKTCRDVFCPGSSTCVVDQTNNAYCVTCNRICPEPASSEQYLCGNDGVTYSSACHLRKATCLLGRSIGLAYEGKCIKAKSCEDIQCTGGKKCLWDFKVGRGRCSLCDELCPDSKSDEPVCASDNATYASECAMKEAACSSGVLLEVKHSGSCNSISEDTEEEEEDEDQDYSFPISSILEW
Sequence of Fibroblast growth factor 2 (Homo sapiens) (P09038 whole entry, looked up): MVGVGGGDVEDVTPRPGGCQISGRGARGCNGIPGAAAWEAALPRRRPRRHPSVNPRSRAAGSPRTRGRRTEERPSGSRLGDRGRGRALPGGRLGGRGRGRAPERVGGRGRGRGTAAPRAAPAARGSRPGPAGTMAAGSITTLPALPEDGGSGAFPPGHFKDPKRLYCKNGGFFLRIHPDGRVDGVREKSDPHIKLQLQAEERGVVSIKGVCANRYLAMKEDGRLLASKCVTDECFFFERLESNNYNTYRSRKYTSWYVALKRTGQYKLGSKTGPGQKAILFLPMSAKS
Sequence of Torsin-1A (Homo sapiens) (O14656 whole entry, looked up): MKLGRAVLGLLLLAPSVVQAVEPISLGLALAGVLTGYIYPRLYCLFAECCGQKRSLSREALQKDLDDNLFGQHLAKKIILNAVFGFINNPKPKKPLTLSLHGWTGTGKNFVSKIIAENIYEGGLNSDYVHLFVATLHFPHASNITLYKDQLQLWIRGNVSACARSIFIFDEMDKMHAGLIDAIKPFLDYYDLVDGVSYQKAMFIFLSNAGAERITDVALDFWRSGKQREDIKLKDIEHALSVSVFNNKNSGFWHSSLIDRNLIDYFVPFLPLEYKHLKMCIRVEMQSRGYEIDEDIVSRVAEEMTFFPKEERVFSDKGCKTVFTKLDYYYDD
Sequence of Streptavidin (Streptomyces avidinii) (P22629 whole entry, looked up): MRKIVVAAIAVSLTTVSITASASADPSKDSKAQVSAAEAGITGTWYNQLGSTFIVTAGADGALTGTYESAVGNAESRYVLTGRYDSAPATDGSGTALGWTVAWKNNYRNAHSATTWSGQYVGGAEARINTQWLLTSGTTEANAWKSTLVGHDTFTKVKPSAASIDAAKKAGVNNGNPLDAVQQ
Sequence of Focal adhesion kinase 1 (Homo sapiens) (Q05397 whole entry, looked up): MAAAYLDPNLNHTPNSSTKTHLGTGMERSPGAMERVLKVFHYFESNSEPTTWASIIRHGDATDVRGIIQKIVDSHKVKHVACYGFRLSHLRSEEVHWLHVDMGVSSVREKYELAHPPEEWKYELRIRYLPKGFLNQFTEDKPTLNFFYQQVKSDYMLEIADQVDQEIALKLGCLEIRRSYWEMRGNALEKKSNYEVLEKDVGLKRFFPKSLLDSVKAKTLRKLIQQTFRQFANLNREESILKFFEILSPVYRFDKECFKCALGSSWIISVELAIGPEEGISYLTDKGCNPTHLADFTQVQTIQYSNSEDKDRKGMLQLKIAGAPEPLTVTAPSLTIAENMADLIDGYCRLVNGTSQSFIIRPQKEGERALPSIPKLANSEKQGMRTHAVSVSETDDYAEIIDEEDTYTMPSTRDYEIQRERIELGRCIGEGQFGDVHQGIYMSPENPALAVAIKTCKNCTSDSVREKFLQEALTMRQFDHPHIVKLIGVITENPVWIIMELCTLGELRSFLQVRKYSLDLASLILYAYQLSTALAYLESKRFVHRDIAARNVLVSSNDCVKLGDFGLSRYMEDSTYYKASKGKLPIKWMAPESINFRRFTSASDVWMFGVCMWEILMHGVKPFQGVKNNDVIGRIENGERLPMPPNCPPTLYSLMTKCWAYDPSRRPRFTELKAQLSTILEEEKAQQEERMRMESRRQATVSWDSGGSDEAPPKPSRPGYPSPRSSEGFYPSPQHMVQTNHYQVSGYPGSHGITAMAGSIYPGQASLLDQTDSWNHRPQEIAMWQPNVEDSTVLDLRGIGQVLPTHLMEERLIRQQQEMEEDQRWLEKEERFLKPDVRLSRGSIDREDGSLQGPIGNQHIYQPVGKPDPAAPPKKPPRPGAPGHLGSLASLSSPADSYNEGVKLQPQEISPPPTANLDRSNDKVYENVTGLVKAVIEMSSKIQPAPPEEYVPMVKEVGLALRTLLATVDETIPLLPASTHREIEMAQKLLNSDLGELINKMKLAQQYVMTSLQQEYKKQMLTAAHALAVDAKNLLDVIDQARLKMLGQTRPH
Sequence of Luciferin 4-monooxygenase (Photinus pyralis) (P08659 whole entry, looked up): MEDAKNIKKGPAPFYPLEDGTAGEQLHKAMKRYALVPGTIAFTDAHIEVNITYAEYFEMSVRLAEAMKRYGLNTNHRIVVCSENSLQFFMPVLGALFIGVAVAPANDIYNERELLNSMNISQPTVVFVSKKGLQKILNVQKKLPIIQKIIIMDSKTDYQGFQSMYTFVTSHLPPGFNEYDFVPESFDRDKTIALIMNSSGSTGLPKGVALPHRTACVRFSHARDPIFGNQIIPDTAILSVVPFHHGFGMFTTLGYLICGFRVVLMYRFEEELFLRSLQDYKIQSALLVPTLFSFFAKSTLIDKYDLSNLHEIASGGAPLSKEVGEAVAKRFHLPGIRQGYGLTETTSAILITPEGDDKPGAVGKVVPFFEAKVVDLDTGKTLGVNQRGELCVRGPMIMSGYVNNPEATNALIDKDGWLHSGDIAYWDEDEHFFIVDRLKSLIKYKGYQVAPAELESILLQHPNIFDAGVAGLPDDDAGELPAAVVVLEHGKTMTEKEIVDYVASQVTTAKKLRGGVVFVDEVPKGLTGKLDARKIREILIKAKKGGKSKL

`C[C@@H](OCc1ccccc1)C1NC(=O)[C@@]23C(=O)N[C@@H](Cc4ccccc4)C2[C@H](C)[C@@]2(C)O[C@H]2C3/C=C/C/C=C\CNC(=O)[C@H](Cc2ccccc2)NC1=O` (stereo not given in full): the composite z-score is 0.276 in assay [1]; -0.197 in assay [2]; -0.422 in assay [3]; 0.569 in assay [4]; 0.793 in [5]; 0.803 in [6]. Besides, the composite z-score with Lefty1 is 0.557; in [8], -0.228; in assay [10], -0.0187; in [15], -0.85; in assay [16] it was 0.0131; in the assay with Torsin-1A (Homo sapiens) [17], -0.258. In addition, the composite z-score stood at 0.293 with Torsin-1A (Homo sapiens) [18] and 1.07 in [19]. Also, the z-score in [7] was -0.227; in [9], -3.26 (inactive); in assay [11], -3.97 (inactive); in assay [12] it was 0.541 (inactive); in assay [13], 5.48 (inactive); in assay [14], -0.164 (inactive).

Consider `C#CCN=C(N)N`, for which the composite z-score in [1] was 0.468; in [2] it was 0.611; in assay [3] it was -0.0375; in [4] it was 0.802; in [5], 0.785; in assay [6], 0.388. Further, the composite z-score stood at 0.858 with Lefty1; 0.299 in assay [8]; 0.0311 in assay [10]; 0.314 in assay [15]; 0.0797 in assay [16]; 1.7 in the assay with Torsin-1A (Homo sapiens) [17]. The figures for the composite z-score (in the assay with Torsin-1A (Homo sapiens) [18]; in [19]) were 0.832 and 0.666, respectively. In addition, the z-score was -0.317 in [7]; 0.523 (inactive) in [9]; -0.347 (inactive) in assay [11]; 0.214 (inactive) in assay [12]; -0.0247 (inactive) in assay [13]; -0.055 (inactive) in [14].

For the molecule `CCOC(=O)C1=CCC(c2cc3ccccc3[nH]2)N(S(=O)(=O)c2ccccc2[N+](=O)[O-])C1` (stereo not given), the composite z-score in assay [1] was 0.584; in assay [2], 1.2; in [3] it was 0.501; in assay [4] it was 0.0547; in [5], 0.574; in assay [6], -0.103. Further, the composite z-score in the assay on Lefty1 was 0.306; in assay [8], 0.896; in assay [10] it was 0.379; in assay [15], -0.141; in [16] it was -0.101; with Torsin-1A (Homo sapiens) [17] it was 0.0459. Moreover, the composite z-score is 0.609 with Torsin-1A (Homo sapiens) [18] and -0.312 in assay [19]. The z-score in assay [7] was 1.05; in assay [9], -0.0781 (inactive); in [11], -5.05 (inactive); in assay [12] it was -0.295 (inactive); in [13], -0.172 (inactive); in assay [14] it was -0.0943 (inactive).

As for `CN(C)C(=O)[C@@]1(CCS(=O)(=O)c2ccccc2)N=C(c2ccc(OCCCO)cc2)O[C@H]1c1ccccc1N=[N+]=[N-]`, the composite z-score in assay [1] is 0.838; in assay [2] it was 1.25; in assay [3], 0.601; in assay [4], 1; in assay [5], 1.1; in [6] it was 0.58. The composite z-score turned out to be 0.267 with Lefty1; 0.371 in assay [8]; 1 in [10]; 1.82 in [15]; 0.0569 in assay [16]; 0.155 in the assay with Torsin-1A (Homo sapiens) [17]. For the same molecule, the results for the composite z-score (in the assay with Torsin-1A (Homo sapiens) [18]; in assay [19]) were 0.797 and -0.337, respectively. Further, the z-score is 0.371 in assay [7]; -11 (active) in [9]; -3.2 (inactive) in assay [11]; 1.75 (inactive) in [12]; 0.447 (inactive) in assay [13]; -1.37 (inactive) in [14].

Take `C=CCC(OC(C)=O)[C@@H]1[C@@H](N(Cc2ccc(-c3ccccc3)cc2)C(=O)c2ccc(C)cc2)c2cc(OCCCO)ccc2N1C(=O)c1ccc2ccccc2c1` (stereo not given in full): the composite z-score in assay [1] is -0.722; in assay [2], 0.117; in assay [3], -0.161; in assay [4], -0.283; in assay [5], 0.576; in assay [6], -0.0502. Further, the composite z-score with Lefty1 was 0.297; in assay [8] it was 0.008; in [10], 0.0548; in [15] it was 0.122; in assay [16], 0.108; in the assay with Torsin-1A (Homo sapiens) [17], 0.222. Further, the composite z-score was -0.0531 with Torsin-1A (Homo sapiens) [18] and 0.587 in assay [19]. Besides, the z-score in assay [7] is 1.68; in assay [9], -1.9 (inactive); in assay [11], -0.715 (inactive); in [12], 0.137 (inactive); in assay [13], 1.97 (inactive); in assay [14] it was 0.179 (inactive).
